Compound activity from PubChem BioAssay.
Shown are actives, neighbours in structure and some others; about 4.2% of the full set was active somewhere.
tim10-1 inh = growth inhibitors of tim10-1 mutant yeast, primary screen, luminescence, uHTS; inhibition, % at 20 µM; S. cerevisiae tim10-1 ts strain growth, BacTiter-Glo, 24 h; AID 463190, 2010; 2.2% of 330,000 active;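 active means inhibition of at least 40%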;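 further: mutant grown at 25 °C; 0% = DMSO wells with yeast and 100% = wells holding no yeast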
tim23-1 inh = growth inhibitors of tim23-1 mutant yeast, primary screen, luminescence, uHTS | S. cerevisiae tim23-1 growth, BacTiter-Glo luminescence, 24 h | inhibition, % at 20 µM | 1.3% of 330,000 active;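 active means growth inhibition of the mutant yeast at or above 50%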;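 further: temperature-sensitive mutant grown at 25 °C; plate controls were DMSO-treated mutant yeast for no effect and medium wells lacking yeast for full effect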
TIM10 inh = growth inhibitors of isogenic TIM10 control yeast, primary screen, counter-screen for tim10-1 yeast inhibitor project, luminescence, uHTS; S. cerevisiae TIM10 strain growth, BacTiter-Glo luminescence, 24 h; inhibition, % at 10 µM; 1.4% of 330,000 active; AID 463195, 2010;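 active means inhibition of 40% or more at the single tested concentration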;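 further: wild-type TIM10 isogenic control strain grown at permissive 25 °C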
V-ATPase pHluor = regulators of yeast V-ATPase proton pumping, primary screen, pHLuorin cytosolic pH fluorescence; response, % at 10 µM; 0.37% of 350,000 active; S. cerevisiae; in the data active means response mostly above about 7.3%, no sharp cut-off; inactive means mostly below about 5.4%; further: actives read high
NALP3 yeast inh = NALP3 inflammasome inhibitors in reconstituted yeast, primary screen, luminescence, uHTS | Yeast reconstituted NLRP3/ASC/caspase-1, beta-gal luminescence, 24 h | inhibition, % at 10 µM | AID 2825, 2010 | 0.39% of 330,000 active;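 active means inhibition of 50% or more; inactive means inhibition below 50%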;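 further: plate controls were induced DMSO wells for no effect and uninduced yeast grown without galactose for full effect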
NALP1 yeast inh = NALP1 inflammasome inhibitors in reconstituted yeast, colorimetric, S. cerevisiae, triplicate retest; S. cerevisiae NALP1/ASC/caspase-1 growth, X-gal OD620, 72 h; 0.61% of 280,000 active; inhibition, % at 10 µM; in the data active means inhibition mostly above about 24%, no sharp cut-off; inactive means mostly below about 32%
tim10-1 confirm = growth inhibitors of tim10-1 mutant yeast, confirmation, single concentration, luminescence, S. cerevisiae; shares compounds with tim10-1 inh; S. cerevisiae tim10-1 ts strain growth, BacTiter-Glo, 24 h; 56% of 7,400 active; inhibition, % at 20 µM;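 active means inhibition of yeast growth at or above a set limit in either of two repeat tests at 20 µM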;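 further: tim10-1 mutant grown at permissive 25 °C to find synthetic lethal compounds; 0% = DMSO yeast wells and 100% = medium wells without yeast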
TIM10 conf = growth inhibitors of wild-type TIM10 yeast, confirmation, counter-screen for tim10-1 synthetic lethality project, single concentration, luminescence, S. cerevisiae. shares compounds with TIM10 inh. S. cerevisiae tim10 strain growth, BacTiter-Glo luminescence, 24 h. inhibition, % at 10 µM. 63% of 4,600 active;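 active means inhibition of yeast growth at or above a set limit in either of two replicates at 10 µM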;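 further: this counterscreen used the strain with wild-type TIM10; 0% = yeast with DMSO and 100% = medium wells lacking yeast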
tim23-1 confirm = tim23-1 mutant yeast growth inhibitors, confirmation, luminescence, single concentration | shares compounds with tim23-1 inh | S. cerevisiae tim23-1 growth, BacTiter-Glo luminescence, 24 h | inhibition, % at 20 µM | 83% of 4,400 active | AID 463218, 2010;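 active means inhibition above about 39% in either of two replicate wells at 20 µM, limit read from the data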;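 further: temperature-sensitive tim23-1 mutant grown at 25 °C; 0% = DMSO wells with yeast and 100% = medium wells without yeast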
Active calls of the source: *.

What do the screens show for `COC(=O)C1=C(C)OC(N)=C(C#N)C1c1cc2cccc(C)c2nc1Cl` (centres undefined)?
tim10-1 inh: 43.7*; tim23-1 inh: 63.9*; TIM10 inh: 28.9; NALP3 yeast inh: 23.2; NALP1 yeast inh: 15.5; tim10-1 confirm: 29.0; tim23-1 confirm: 58.1*

Results for CCOC(=O)c1cc(-c2ccccc2)sc1NC(=O)C(C)Sc1nnc(N)s1 (centres undefined) ?
tim10-1 inh: -15.9; tim23-1 inh: 16.1; TIM10 inh: -30.4; V-ATPase pHluor: -1.1; NALP3 yeast inh: -1.3; NALP1 yeast inh: 26.9

How did CC(C(=O)Nc1ccccc1Br)c1ccc([N+](=O)[O-])cc1 (centres undefined) do in these assays?
tim10-1 inh: 10.0; tim23-1 inh: 15.5; TIM10 inh: 0.0; V-ATPase pHluor: 5.6; NALP3 yeast inh: 20.4; NALP1 yeast inh: 23.0

What do the screens show for `Cc1cc(C)n(CC(O)Cn2c3ccc(Cl)cc3c3cc(Cl)ccc32)c(=O)n1` (centres undefined)?
tim10-1 inh: 56.8*; tim23-1 inh: 54.4*; TIM10 inh: 61.0*; V-ATPase pHluor: 0.6; NALP3 yeast inh: 8.0; NALP1 yeast inh: 18.6; tim10-1 confirm: 53.8*; TIM10 conf: 56.5*; tim23-1 confirm: 46.7*

What do the screens show for `O=C1/C(=C\c2ccncc2)SC(=S)N1C1CCCCC1`?
tim10-1 inh: 43.5*; tim23-1 inh: 51.7*; TIM10 inh: 27.3; V-ATPase pHluor: -2.8; NALP3 yeast inh: 14.8; NALP1 yeast inh: 32.4; tim10-1 confirm: 22.9; tim23-1 confirm: 42.2*

Results for Cc1cccc(/C=N\NC(=O)c2ccccc2-n2cccc2)c1 ?
tim10-1 inh: 32.1; tim23-1 inh: 38.4; TIM10 inh: 31.5; V-ATPase pHluor: -2.1; NALP3 yeast inh: 20.3; NALP1 yeast inh: 15.4

How did Cc1ccc(-n2c(SCC(N)=O)nc3c(c2=O)C2(CCCC2)Cc2ccccc2-3)cc1 do in these assays?
tim10-1 inh: 49.3*; tim23-1 inh: 51.9*; TIM10 inh: 31.8; V-ATPase pHluor: 7.6; NALP3 yeast inh: 5.8; tim10-1 confirm: 36.3*; tim23-1 confirm: 44.5*

How did Cc1cc(C)cc(NC(=O)NN2C(C)CCCC2C)c1 (centres undefined) do in these assays?
tim10-1 inh: 24.1; tim23-1 inh: 29.2; TIM10 inh: 28.0; V-ATPase pHluor: 3.3; NALP3 yeast inh: -11.6; NALP1 yeast inh: 16.3

Results for CCOC(=O)CSc1c(-c2ccc(Cl)cc2)[nH]c2ccccc12 ?
tim10-1 inh: 25.1; tim23-1 inh: 26.9; TIM10 inh: 36.5; V-ATPase pHluor: 8.0; NALP3 yeast inh: 14.2; NALP1 yeast inh: 20.5

What do the screens show for `Cc1cccc2c1NC(=O)C21N2CCCC2C(C(=O)c2ccc3ccccc3c2)C12C(=O)Nc1ccccc12` (centres undefined)?
tim10-1 inh: 46.5*; tim23-1 inh: 50.9*; TIM10 inh: 42.6*; NALP3 yeast inh: 9.4; tim10-1 confirm: 71.3*; TIM10 conf: 65.5*; tim23-1 confirm: 57.2*

What do the screens show for `CCOn1c(=O)c(-c2cccs2)[n+]([O-])c2ccccc21`?
tim10-1 inh: 56.7*; tim23-1 inh: 61.8*; TIM10 inh: 35.2; V-ATPase pHluor: 3.3; NALP3 yeast inh: 11.0; NALP1 yeast inh: 13.1; tim10-1 confirm: 41.1*; tim23-1 confirm: 67.5*

What do the screens show for `N#Cc1ccccc1Sc1ccccc1C(=O)N1CCOCC1`?
tim10-1 inh: 27.6; tim23-1 inh: 17.8; TIM10 inh: 5.2; V-ATPase pHluor: -0.3; NALP3 yeast inh: 19.4; NALP1 yeast inh: 13.0
